The list is not random: actives were taken first. Their share in the collection is about 2.8%.
IP6K1 inhibitor – Primary qHTS assay for small molecule inhibitors of Inositol hexaphosphate kinase 1 (IP6K1) | Inositol hexakisphosphate kinase 1 (Homo sapiens), Q92551 | IP6K1 kinase, ADP-Glo luminescence, 2 h; stronger effect = lower value | activity change, % (series mostly up to about 58 µM) | hit rate 0.81% among 140,000 | AID 1645851, 2021; in the data active = activity change below about -25%; also: % is scaled to controls: 0 for no effect and ±100 for the full control effect
Target sequence (Q92551 whole entry, looked up): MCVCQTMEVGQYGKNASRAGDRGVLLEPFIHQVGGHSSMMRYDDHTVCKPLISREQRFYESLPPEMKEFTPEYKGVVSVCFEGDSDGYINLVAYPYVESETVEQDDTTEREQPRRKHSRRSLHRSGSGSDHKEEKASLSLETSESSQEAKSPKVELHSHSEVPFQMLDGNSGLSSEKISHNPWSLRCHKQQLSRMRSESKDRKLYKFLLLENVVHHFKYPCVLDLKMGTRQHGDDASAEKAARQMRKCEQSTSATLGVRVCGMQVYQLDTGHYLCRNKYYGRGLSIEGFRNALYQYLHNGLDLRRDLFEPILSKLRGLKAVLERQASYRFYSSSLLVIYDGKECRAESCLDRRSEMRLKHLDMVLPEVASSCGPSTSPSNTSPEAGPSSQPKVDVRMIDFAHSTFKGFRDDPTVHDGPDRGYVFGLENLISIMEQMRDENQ
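ADP-Glo luminescence measures ADP made by human IP6K1 during a 2 h RT reaction with ATP/IP6 (mix at 1.3 mM/130 uM); top library doses 57.5 and 19.1 uM final.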
KDM5B inhibitor – Primary screen for KDM5B Histone Demethylases FDH-coupled qHTS. Potency, µM (top dose mostly 57.7 µM), hits mostly inhibitors. KDM5B demethylase, FDH-coupled NADH fluorescence (FDH is formaldehyde dehydrogenase). hit rate 2.6% among 220,000. AID 1347165, 2019; also: potency is read from the fitted curve at half-maximal effect; 0% is about no effect; nearly all actives have a fitted effect of over 70% in size
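KDM5BΔAP (200 nM final) in 50 mM HEPES pH 7.5, 0.01% Tween-20 was preincubated 10 min at RT with compound over a concentration range. Substrate mix (H3K4me3 12.5 µM, α-KG 25 µM, Fe²⁺, ascorbate, NAD⁺, FDH) was added, and NADH fluorescence change over 30 min gave dose-response curves.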
IP6K1 inh cnf – Confirmatory qHTS assay for small molecule inhibitors of Inositol hexaphosphate kinase 1 (IP6K1); shares compounds with IP6K1 inhibitor; recombinant IP6K1 kinase, ADP-Glo luminescence, 2 h; Potency, µM (titrated, usually from 49 µM), inactives show at the highest dose activity change, negative = inhibition, hits mostly inhibitors; hit rate 13% among 1,200; also: potency is read from the fitted curve at half-maximal effect; % is scaled to controls: 0 for no effect and ±100 for the full control effect; nearly all actives have a fitted effect of over 65% in size
The depositor's hits bear a star; i = inactive; ? = inconclusive; · = no result given. Unless noted, calls follow the shape of the dose curve; as a rule, active = well fitted inhibition curve with a large enough effect; inconclusive = small, poorly fitted or top-dose-only effect; inactive = no such curve, though single readings can be large or run the other way.

SMILES	IP6K1 inhibitor	KDM5B inhibitor	IP6K1 inh cnf
COCc1ccc2c(c1)c(OC(C)(C)C(=O)NCC1CCOCC1)nn2Cc1ccccc1	15	?	·
CCN(CC)Cc1cnc2c(C(=O)NC3CCC3)cnn2c1	-2	?	·
O=C(Nc1cccc(-c2ccc(N3CCOCC3)nn2)c1)Nc1ccccc1F	-32*	?	?
COc1ccccc1-c1ccnc(N[C@H]2CO[C@H]3[C@@H]2OC[C@@H]3NS(=O)(=O)c2ccc3ccccc3c2)n1	-3	?	·
Cc1ccc(CNc2oc(-c3ccc(COc4ccc(Cl)cc4)o3)nc2C#N)cc1	-30*	?	12%
COc1ccc(-c2nc3cc(C)ccn3c2NC(=O)c2ccc(F)cc2)cc1	-32*	?	?
CCOC(=O)c1ccc(NC(=O)CSc2nccn2-c2cc(C)cc(C)c2)cc1	-27*	i	?
CN(Cc1ccc(F)cc1)c1ccc2ncc(Nc3cccc(N[S+](C)(=O)[O-])c3)n2n1	-21	?	·
Cc1ccc(C(=O)N2CCC3(CC2)CN(C2CCC2)CC3CO)s1 (stereo not drawn)	27	?	·
CN(C)C/C=C/C(=O)Nc1cccc(C(=O)Nc2ccc(Nc3nccc(-c4cccnc4)n3)cc2)c1	-29*	·	?
O=C(NC[C@H](O)CO)c1ccncc1Nc1ccc(I)cc1F	·	·	-2%
CCN(CC)c1nc2c(c(=O)n(C)c(=O)n2C)n1C(C)C	·	i	·
Cc1c(NC(=O)c2sc3c([N+](=O)[O-])cccc3c2Cl)cccc1-c1nc2ccccc2o1	-28*	i	7%
c1csc(-c2nc3nccc(-c4cccs4)n3n2)c1	-1	?	·
CC(C)c1noc(-c2ccn3c(CNC(=O)c4ccccc4)nnc3c2)n1	-7	i	·
Cc1cccc(NC(=O)c2cc(-c3ccc[nH]3)n[nH]2)c1	-9	?	?
Cc1ccc(NS(=O)(=O)c2ccc3[nH]c4c(c3c2)CCCC4)cc1N(C)C	-27*	?	-7%
O=C(C1CCCCC1)N1CCC(Cc2ccc(CO)cc2)CC1	18	·	·
CCn1c2ccccc2c2cc(CN3CCN(Cc4ccccc4C)CC3)ccc21	-28*	?	5%
Cc1oc(-c2ccc(C(=O)NCc3ccc(N(C)C)cc3)cc2)nc1COc1ccccc1	-25*	?	-10%
COc1cc(/C=N/O)c(Br)c(Br)c1O	·	i	·
CCC1(C)Cc2c(sc3nc(SC)n(-c4ccc(C)cc4)c(=O)c23)CO1 (stereo not drawn)	-50*	i	22%
COCc1ccc2c(c1)c(OC(C)(C)C(=O)NCc1cnccn1)nn2Cc1cccc(OC)c1	-3	i	·
O=C(CCCc1cccs1)N1CCC2(CC1)[C@H](O)C[C@@H]2OCCO	2	i	·
O=C(CCCSc1nc2ccccc2s1)NCCc1ccc(F)cc1	·	i	·
SMILES	IP6K1 inhibitor	KDM5B inhibitor	IP6K1 inh cnf
NCCC(=O)N1CCC(n2nccc2NC(=O)Nc2cccc(F)c2)CC1	-30*	11µM*	16%
COc1cccc(-c2nc(NCc3cccnc3)ncc2C(=O)O)c1	11	?	·
CCCN1CCc2[nH]cnc2C12CCN(C(=O)c1ccc(CC)s1)CC2	31	?	·
CC(C)NC(=O)c1noc(-c2ccc[nH]c2=O)n1	10	i	·
O=C(Nc1cc(-c2cccnc2)nn1-c1ccccc1)c1cccc(Cl)c1	-6	·	·
N#Cc1ccc(CN2CCn3c(nnc3C3CCCNC3)C2)cc1 (stereo not drawn)	3	20µM*	·
O=C(c1ccncc1)N1CCCC2(CNc3ncccc3[S+](=O)([O-])N2)C1 (stereo not drawn)	0	·	·
COc1ccccc1-c1cnc(Nc2ccc3c(c2)OCCO3)c2c1CCO2	-26*	35µM*	-17%
CC(C)(C)COC(=O)N1CC(=O)N(C2Cc3ccccc3C2)CC(O)C1 (stereo not drawn)	11	·	·
CC/C(C)=N/NC(=O)C1CC1	·	i	·
COc1cc(C(=O)N2CC(=O)Nc3ccc(C)cc3C2c2ccc(F)cc2)cc(OC)c1OC (stereo not drawn)	-22	i	·
N#C/C(=C\c1ccc(O)c(O)c1)C(=O)Nc1ccccc1	·	·	16µM*
Cc1noc(C)c1-c1cc2cc(CN(C)C)oc2c(NCc2cccnc2)n1	14	i	·
Cc1cccc(-c2cnc3[nH]cc(CC(N)=O)c3c2)c1	-32*	32µM*	?
COc1ccc(CCNC(=O)c2cc([N+](=O)[O-])cc([N+](=O)[O-])c2)cc1OC	·	i	·

High-throughput results as filed in PubChem BioAssay.
